# The supplement of paper PMC6555819
# Legend:
# Assay in all cases: PBM binding z-score (relative to random genomic background probes); higher = stronger binding; sequences stand for … in GC…GCGATTGACAGCGTAGAATGAAGG
# [1] = tested on: FXR:RXRa (NR concentration 270 nM, RXRa partner concentration 90 nM)
# Outline: (§1)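 On custom Agilent 4×180K arrays, double-stranded probes with 34-nt variable regions carried direct-repeat seeds, single-nucleotide variants, half-site ablations or random human genomic background. Ligand-free nuclear receptor dimers were applied for 1 h, and binding was read with antibodies against each partner (one per run). Binding z-scores come from regression-normalized fluorescence, with the random background probes as reference.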
# [2] = tested on: LXRa:RXRa (NR concentration 270 nM, RXRa partner concentration 90 nM)
# Outline: as §1
# [3] = tested on: LXRa homodimer (NR concentration 270 nM)
# Outline: as §1
# [4] = tested on: LXRb:RXRa (NR concentration 270 nM, RXRa partner concentration 90 nM)
# Outline: as §1
# [5] = tested on: LXRb homodimer (NR concentration 270 nM)
# Outline: as §1
# [6] = tested on: PPARa:RXRa (NR concentration 270 nM, RXRa partner concentration 90 nM)
# Outline: as §1
# [7] = tested on: PPARg:RXRa (NR concentration 180 nM, RXRa partner concentration 90 nM)
# Outline: as §1
# [8] = tested on: PPARg:RXRa 270nM:90nM, anti-RXR (NR concentration 270 nM, RXRa partner concentration 90 nM)
# Outline: as §1
# [9] = tested on: PPARg:RXRa 30nM:10nM, anti-RXR (NR concentration 30 nM, RXRa partner concentration 10 nM)
# Outline: as §1
# [10] = tested on: PPARg:RXRa 90nM:30nM, anti-RXR (NR concentration 90 nM, RXRa partner concentration 30 nM)
# Outline: as §1
# [11] = tested on: PPARg:RXRa DBDmut IVT, anti-RXR (DBD mutation: RXRa K156A/R161A, NR concentration 270 nM, RXRa partner concentration 90 nM)
# Outline: as §1
# [12] = tested on: PPARg:RXRa IVT, anti-PPARg (NR concentration 270 nM, RXRa partner concentration 90 nM)
# Outline: as §1
# [13] = tested on: PPARg DBDmut:RXRa IVT, anti-PPARg (DBD mutation: PPARg1 K132A/R137A, NR concentration 270 nM, RXRa partner concentration 90 nM)
# Outline: as §1
# [14] = tested on: PPARg DBDmut IVT, anti-PPARg (DBD mutation: PPARg1 K132A/R137A, NR concentration 270 nM)
# Outline: as §1
# [15] = tested on: PPARg homodimer (NR concentration 180 nM)
# Outline: as §1
# [16] = tested on: PXR:RXRa (NR concentration 270 nM, RXRa partner concentration 90 nM)
# Outline: as §1
# [17] = tested on: PXR homodimer (NR concentration 270 nM)
# Outline: as §1
# [18] = tested on: RARa:RXR (NR concentration 270 nM, RXRa partner concentration 90 nM)
# Outline: as §1
# [19] = tested on: RARa homodimer (NR concentration 270 nM)
# Outline: as §1
# [20] = tested on: RARb:RXRa (NR concentration 270 nM, RXRa partner concentration 90 nM)
# Outline: as §1
Sequence,PBM binding z-score [1],PBM binding z-score [2],PBM binding z-score [3],PBM binding z-score [4],PBM binding z-score [5],PBM binding z-score [6],PBM binding z-score [7],PBM binding z-score [8],PBM binding z-score [9],PBM binding z-score [10],PBM binding z-score [11],PBM binding z-score [12],PBM binding z-score [13],PBM binding z-score [14],PBM binding z-score [15],PBM binding z-score [16],PBM binding z-score [17],PBM binding z-score [18],PBM binding z-score [19],PBM binding z-score [20]
ATCGAAAGGTCGTAGGTGAGTATACCCACCCGAA,5.3,4.31,0.335,3.11,0.812,5.14,4.11,4.56,1.68,3.46,-0.212,2.34,1.08,0.645,1.97,3.12,0.577,4.04,0.489,3.76
CCGGACAGGTGAGAAGGTAACTCAGCCTCGATTA,-0.332,-0.196,-0.289,-0.26,-0.839,0.454,0.347,0.118,-0.24,-0.183,1.04,0.612,-0.39,-1.64,0.569,-0.415,-0.227,-0.262,0.0296,0.711
CCGAGTAGGTGATGGGGCATTCAGGCAACGGTGA,-0.0189,-0.218,-0.529,-0.326,-1.01,1.72,3.51,4.41,2.46,4.61,2.92,3,0.0749,-1.06,0.758,-0.262,-0.379,-0.226,-0.778,0.297
ATCTCTAGGTAAAAGTTCAGTTAATCCCGAGGAT,1.31,1.89,1.81,1.34,1.19,4.56,8.35,7.9,8.17,8.69,1.85,3.99,1.85,1.29,2.13,2.28,2.02,1.85,1.39,2.24
CTACCAAGGTGAACAAGGTCGGTGATTACTATTC,0.778,0.251,-0.361,0.578,-0.54,1.69,0.819,0.753,-0.269,0.288,1.91,2.78,0.327,-0.584,0.38,0.812,0.00939,1.11,0.0895,1.97
TCTAGTTGGTGAAAGGTCACACACTCGAAATGCG,5.7,5.73,3.63,5.31,1.6,6.32,10.8,9.75,9.91,11.4,2.69,5.86,2.76,2.05,7.7,5.97,2.06,7.3,4.58,4.79
ACTATTAGTTGCCTTAGGGCAACCGATACGACGC,0.218,0.346,0.285,0.202,0.935,0.287,0.672,0.279,0.294,0.358,-0.0728,0.674,0.726,0.896,0.221,0.335,-0.148,0.576,0.282,0.771
TAGCCTAGTTCAGATCGGGCCAGTATACGCTATA,-0.29,-0.351,-0.598,-0.308,-0.592,-0.113,-0.019,-0.325,-0.538,-0.475,0.415,0.54,-0.537,-0.978,-0.824,0.226,-0.407,0.532,-1.17,0.472
GCTATAAGTTGAAAGGGCAACCGAATGATTCTCG,1.08,1.24,0.185,1.23,-0.471,3.05,2.26,3.37,1.46,3.15,0.434,0.831,0.223,0.266,1.11,1.41,0.107,2.56,0.129,2.46
GCGACTGGGGCAGAGCAGGTTACCATAAGGTTGG,0.158,-0.389,-0.79,-0.197,-1.19,0.462,0.564,0.0587,-1.01,-0.178,3.52,2.22,-0.693,-0.694,-0.578,-0.201,-0.162,-0.103,-0.568,0.569
CCAGACAGGTGAGAAGGTAACTCCGCCTCGATTA,-0.167,-0.237,0.189,-0.163,-0.188,0.436,0.351,0.504,-0.516,0.193,1.06,0.448,-0.414,-1.08,0.567,-0.515,-0.154,0.0222,0.152,0.539
GCTATTAGTTGAAAGGGCACCCGAATGATTCTCG,0.43,0.387,0.235,0.554,-0.128,2.14,2.65,4.3,2.41,3.99,0.791,0.951,-0.101,0.368,1.05,0.72,0.405,1.28,0.468,1.72
CGAACGAGTGCATGAGTTGATAGCAAATGCCGAT,-0.259,-0.143,-0.369,-0.0215,-0.861,0.127,0.68,0.262,-0.00177,-0.142,-0.266,-0.442,-0.401,0.0555,-0.0589,0.62,0.717,0.133,-0.713,0.209
ATCGAAAGGTCGACGAGGTTAGTATACACCGTTT,4.41,3.75,0.309,3.11,0.782,4.33,2.6,3.04,0.863,2.24,0.568,1.88,1.2,0.625,1.24,4.03,2.16,3.97,0.691,3.86
